We go through nine compounds from PubChem BioAssay (Tox21).

“And” between values parts separate entries of the source, which are not always exact repeats. Equal values may be shown once. Results filed as inconclusive are left out. A structure can be active in one record and inactive in another. The source made the active and inactive calls. Unless noted, calls come from the whole dose curve; as a rule, active = well fitted curve in the direction sought with a large enough effect in the repeat runs; inconclusive = weak or mixed curves; inactive = no such curve, though single readings can be large; an effect the other way counts as inactive or inconclusive.

A short description of assay [1]: qHTS assay to identify small molecule antagonists of the constitutive androstane receptor (CAR) signaling pathway - cell viability counter screen (AID 1224837). Note: series mostly up to about 92 µM; nearly all actives have a fitted effect of over 45% in size. In outline:
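Using CellTiter-Fluor, viability is scored in HepG2 cells stably carrying hCAR and a 2.2kb CYP2B6 reporter after 23 hr compound exposure across 15 concentrations, with CITCO present at 50 nM.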
A general note: qHTS replaces the single test concentration by a dilution series.

Assay [2] deals with Nuclear receptor subfamily 1 group I member 3 (Homo sapiens) (UniProt Q14994). In words: qHTS assay to identify small molecule antagonists of the constitutive androstane receptor (CAR) signaling pathway (AID 1224838).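 Note: HepG2 cells stably expressing hCAR with CYP2B6 luciferase reporter stimulated by CITCO; nearly all actives have a fitted effect of over 40% in size.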 In outline: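 Reporter luminescence was quantified after 24 h exposure of hCAR/CYP2B6-2.2kb double-stable HepG2 cells to compounds at 15 concentrations in the presence of 50 nM CITCO final.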

Assay [3] has the same target. In words: qHTS assay to identify small molecule agonists of the constitutive androstane receptor (CAR) signaling pathway (AID 1224839).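 For activation: HepG2 cells stably carrying human CAR and a CYP2B6 luciferase reporter; series mostly up to about 92 µM.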 Note: nearly all actives have a fitted effect of over 15% in size. Note: potency is the fitted concentration of half-maximal effect. In outline:
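Cells were plated and incubated 4 hrs, then dosed with compounds at 15 concentrations. PK11195 was added to 0.75 uM final. After 24 hrs at 37 C, luciferase luminescence was measured.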

Assay [4] in a line: qHTS assay to identify small molecule antagonists of the estrogen related receptor signaling pathway with the pleiotropic PPARgamma coactivator (PGC) from Tox21 10K library - cell viability counter screen (AID 1224840; active = well fitted cell-killing curve with a large enough effect in the repeat runs, not every such curve was filed as active; note: nearly all actives have a fitted effect of over 40% in size). In outline: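 Here the PGC/ERR cells serve as a cytotoxicity control: they are exposed to compounds for 17.5 hours at 37 C, and live-cell signal is quantified using CellTiter-Fluor fluorescence.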

The nature of assay [5]: qHTS assay to identify small molecule antagonists of the estrogen related receptor signaling pathway with the pleiotropic PPARgamma coactivator (PGC) from Tox21 10K library (AID 1224841; call rule not given here; note: series mostly up to about 92 µM; actives are mostly falling curves and most rising ones were filed inactive; nearly all actives have a fitted effect of over 50% in size). In outline: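 Each well held 2,000 PGC/ERR cells, pre-incubated six hours (37 C, 5% CO2). Test substances in DMSO were added by pin tool and left for 18 h at 37 C before luciferase detection by One-Glo.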

Assay [6] can be described thus: qHTS assay to identify small molecule agonists of the estrogen related receptor signaling pathway with the pleiotropic PPARgamma coactivator (PGC) from Tox21 10K library (AID 1224842). Note: nearly all actives have a fitted effect of over 15% in size. In outline:
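PGC/ERR reporter cell line, 2,000 cells per well, incubated 6 h at 37 C before 23 nL compound in DMSO was added. After 18 h at 37 C, One-Glo luminescence read following 30 min at room temperature.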

Assay [7] has as its target Thyrotropin receptor (Homo sapiens) (UniProt P16473). Kind of assay: qHTS assay to identify small molecule agonists of the thyroid stimulating hormone receptor (TSHR) signaling pathway (AID 1224843; calls by dose curve; note: nearly all actives have a fitted effect of over 45% in size). In outline:
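TSHR-HEK293 cells in agonist mode, 30 min room-temperature step, then cAMP measured by competitive HTRF (cAMP-d2 with anti-cAMP cryptate) after 1 h at room temperature. Tested at 15 concentrations in triplicate.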

Assay [8] can be described thus: qHTS assay to identify small molecule agonists of the hypoxia (HIF-1) signaling pathway - cell viability counter screen (AID 1224844; calls by dose curve; note: nearly all actives have a fitted effect of over 50% in size). In outline:
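Multiplexed with the HRE beta-lactamase assay, this viability read used CellTiter-Glo luminescence (30 min, RT) on HRE-bla ME-180 cells treated 17 hrs with compounds in 0.5% dialyzed FBS medium.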

Assay [9] can be described thus: qHTS assay to identify small molecule agonists of H2AX (AID 1224845; active = well fitted activation curve with a large enough effect in the signal ratio in the repeat runs, not every such curve was filed as active; the % refers to the signal ratio). In outline:
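Wild-type CHO-K1 cells, plated overnight, exposed 3hr at 37C to 15 concentrations (0.76% DMSO final). Lysed, then HTRF anti-pH2AX (S139) cryptate and anti-H2AX-d2 antibodies, 24 hr room temperature; 665/620 nm emission read.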

Assay [10] can be described thus: qHTS assay to identify small molecule agonists of the hypoxia (HIF-1) signaling pathway (AID 1224846; active = well fitted activation curve with a large enough effect in the signal ratio in the repeat runs, not every such curve was filed as active; the % refers to the signal ratio). In outline: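 Hypoxia-pathway activation was scored as increased beta-lactamase from an HRE-controlled reporter in ME-180 cells; plated at 2,000 cells per well with 0.5% dialyzed FBS, they were exposed 17 hrs to compounds and then given CCF4-AM.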
Assay [11] can be described thus: qHTS assay to identify small molecule agonists of H2AX - cell viability counter screen (AID 1224847; calls by dose curve; note: top concentration of the series differs between compounds; nearly all actives have a fitted effect of over 30% in size). In outline:
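Cytotoxicity counter screen in wild-type CHO-K1 cells: a 3 hr compound treatment at 37C across 15 concentrations, followed by CellTiter-Glo luminescence to gauge viable cells.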

The nature of assay [12]: qHTS assay to identify small molecule antagonists of the estrogen related receptor (ERR) signaling pathway from Tox21 library (AID 1224848). Note: nearly all actives have a fitted effect of over 50% in size. In outline:
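ERR reporter cell line (from NTP) seeded 2,000 cells/well, rested 6 h at 37 C/5% CO2, then pin-dosed with compounds in DMSO. After 18 h at 37 C, ONE-Glo added; luminescence read after 30 min at room temperature.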

Assay [13] can be described thus: qHTS RealTime-Glo MT Cell Viability Assay in HepG2 cells - 24 hour (AID 1224867). Note: nearly all actives have a fitted effect of over 50% in size. In outline:
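HepG2 cells (600/well) were dispensed with RealTime-Glo reagents, incubated 5 h at 37 °C, then treated with compounds in DMSO for up to 40 h. Nonlytic NanoLuc luminescence reflecting viable cells was read at each stated time point.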

A short description of assay [14]: qHTS RealTime-Glo MT Cell Viability Assay in HEK293 cells - 32 hour (AID 1224868). In outline: (§1)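 HEK293 cells seeded with NanoLuc/prosubstrate reagent, rested 5 h at 37 C, then dosed and kept at 37 C up to 40 h. Nonlytic real-time luminescence from viable cells read at 0, 8, 16, 24, 32 and 40 h.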
The nature of assay [15]: A CellTox Green Cytotoxicity Assay to monitor cytotoxicity in HEK293 cells - 0 hour (AID 1224869). Note: nearly all actives have a fitted effect of over 50% in size. In outline:
(§2)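 Seeding of HEK293 cells together with cytotoxicity dye preceded a 5 h incubation at 37 C/5% CO2. Test compounds in DMSO were then added and fluorescence monitored across 40 h.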

Assay [16] in a line: qHTS RealTime-Glo MT Cell Viability Assay in HepG2 cells - 40 hour (AID 1224870). Note: nearly all actives have a fitted effect of over 50% in size. In outline:
(§3)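 HepG2 cells (600/well) mixed with RealTime-Glo MT reagent, settled 5 h at 37 C/5% CO2 before compound addition. Nonlytic NanoLuc luminescence from viable-cell prosubstrate reduction read repeatedly during 40 h treatment at 37 C.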

The nature of assay [17]: A CellTox Green Cytotoxicity Assay to monitor cytotoxicity in HEK293 cells - 40 hour (AID 1224871). Note: nearly all actives have a fitted effect of over 45% in size. In outline: as §2
Assay [18] is described as follows: qHTS RealTime-Glo MT Cell Viability Assay in HEK293 cells - 16 hour (AID 1224872). In outline:
as §1

A short description of assay [19]: qHTS RealTime-Glo MT Cell Viability Assay in HepG2 cells - 8 hour (AID 1224873). Note: nearly all actives have a fitted effect of over 55% in size. In outline: as §3

Chain of Thyrotropin receptor (Homo sapiens) (P16473 whole entry, looked up): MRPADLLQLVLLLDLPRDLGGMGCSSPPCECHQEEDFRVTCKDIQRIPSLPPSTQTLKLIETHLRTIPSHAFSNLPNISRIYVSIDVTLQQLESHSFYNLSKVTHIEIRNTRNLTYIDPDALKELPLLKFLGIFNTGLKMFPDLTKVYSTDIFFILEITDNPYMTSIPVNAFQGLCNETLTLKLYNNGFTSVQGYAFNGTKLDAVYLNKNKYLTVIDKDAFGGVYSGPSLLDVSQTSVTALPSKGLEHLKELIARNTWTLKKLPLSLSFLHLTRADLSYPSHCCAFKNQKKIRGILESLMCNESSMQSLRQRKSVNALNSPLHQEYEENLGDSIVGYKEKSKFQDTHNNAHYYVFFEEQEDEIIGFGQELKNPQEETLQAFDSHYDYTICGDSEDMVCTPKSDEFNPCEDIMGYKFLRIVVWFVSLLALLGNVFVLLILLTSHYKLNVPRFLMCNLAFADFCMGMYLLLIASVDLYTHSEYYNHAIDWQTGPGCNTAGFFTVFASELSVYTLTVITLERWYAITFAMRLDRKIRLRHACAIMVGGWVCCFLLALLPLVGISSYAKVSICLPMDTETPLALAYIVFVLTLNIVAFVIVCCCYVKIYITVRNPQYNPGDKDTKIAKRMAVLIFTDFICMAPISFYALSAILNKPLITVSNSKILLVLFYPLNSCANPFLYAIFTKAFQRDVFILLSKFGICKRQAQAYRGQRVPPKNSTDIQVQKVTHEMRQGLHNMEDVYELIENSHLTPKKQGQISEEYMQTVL
Chain of Nuclear receptor subfamily 1 group I member 3 (Homo sapiens) (Q14994 whole entry, looked up): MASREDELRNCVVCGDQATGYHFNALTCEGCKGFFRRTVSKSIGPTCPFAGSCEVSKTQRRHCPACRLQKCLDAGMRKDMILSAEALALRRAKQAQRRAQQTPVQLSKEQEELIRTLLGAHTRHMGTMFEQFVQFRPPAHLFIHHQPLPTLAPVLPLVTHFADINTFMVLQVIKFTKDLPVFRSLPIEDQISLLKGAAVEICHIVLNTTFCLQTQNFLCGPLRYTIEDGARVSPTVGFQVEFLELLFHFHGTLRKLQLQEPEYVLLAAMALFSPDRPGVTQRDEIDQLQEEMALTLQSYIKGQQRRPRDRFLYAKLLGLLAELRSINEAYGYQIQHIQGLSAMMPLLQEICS

As to `CC(C)C1(C)N=C(c2nc3ccccc3cc2C(=O)O)NC1=O` (stereo unspecified), the Potency result in assay [1], in [2], in [3], in assay [4], in assay [5] and in assay [7] was “inactive” each time. Moreover, the Potency result in assay [8], in assay [9], in assay [11], in assay [12], in assay [14] and in [15] was “inactive” each time. Also, the Potency entry in [17] was “inactive”. Further, the compound was called inactive in assay [6], in [10], in assay [13], in [16], in assay [18] and in assay [19].
Turning to `Cn1cc(-c2ccccc2)c(=O)c(-c2cccc(C(F)(F)F)c2)c1`, the Potency result in assay [1], in assay [2], in assay [3], in assay [4], in assay [5] and in [7] was “inactive” throughout. In addition, the Potency result in assay [8], in assay [12], in [14], in assay [15] and in assay [17] was “inactive” each time. The compound was called inactive in [6], in assay [10], in [13], in assay [18] and in assay [19].
`CN1C(=O)CN=C(c2ccccc2)c2cc(Cl)ccc21`: the Potency result in [1], in assay [2], in [3], in assay [4], in [5] and in [7] was “inactive” in each case. Further, the Potency entry in assay [8], in assay [9], in assay [11], in [12], in [14] and in [15] was “inactive” in each case. Also, the Potency result in [17] was “inactive”. Also, the result in assay [10], in assay [13], in assay [18] and in assay [19] was inactive.
As for `ClCCBr`, the Potency entry in [1], in assay [2], in [3], in assay [4], in assay [5] and in assay [7] was “inactive” each time. In addition, the Potency entry in assay [8], in [9], in assay [11], in [12], in [14] and in assay [15] was “inactive” each time. Further, the Potency entry in assay [17] was “inactive”. Further, the compound was called inactive in [6], in [10], in [13], in assay [16], in [18] and in assay [19].
Regarding `Cc1ccc([N+](=O)[O-])cc1C`, the Potency result in [1], in assay [2], in assay [3], in assay [4], in [7] and in assay [8] was “inactive” in each case. The Potency entry in assay [11], in assay [14], in [15] and in assay [17] was “inactive” in each case. Moreover, the compound was called inactive in assay [10], in assay [13], in assay [16] and in [18].
Take `CCOP(OCC)OCC`: the Potency entry in assay [1], in assay [2], in assay [3], in assay [4], in [8] and in assay [9] was “inactive” throughout. The Potency result in assay [11], in [14], in [15] and in assay [17] was “inactive” in each case. Besides, the outcome in assay [10], in assay [13], in assay [16] and in assay [18] was inactive.
For `CCOP(=S)(OCC)Oc1cnc2ccccc2n1`, the Potency entry in assay [1], in assay [2], in assay [4], in [7], in assay [8] and in assay [14] was “inactive” in each case. In addition, the Potency entry in [15] and in assay [17] was “inactive” in each case. Moreover, the Potency result in assay [3] is “inactive and 30.6 µM (active)”. For the same compound, the call in assay [10], in [13], in [16], in assay [18] and in [19] was inactive.
As to `O=[N+]([O-])c1ccc([As](=O)(O)O)cc1`, the Potency entry in [1], in [2], in assay [3], in assay [4], in assay [7] and in assay [8] was “inactive” in each case. The Potency result in assay [9], in assay [14], in [15] and in [17] was “inactive” each time. In addition, the compound was classed as inactive in [10], in assay [13], in assay [16], in assay [18] and in assay [19].
Regarding `CN(C)[C@@H]1C(=O)C(C(N)=O)=C(O)[C@@]2(O)C(=O)C3=C(O)c4c(O)cccc4[C@@](C)(O)[C@H]3C[C@@H]12`, the Potency result in assay [1], in assay [2], in assay [3], in [4], in assay [7] and in [8] was “inactive” each time. Besides, the Potency entry in assay [11], in [14], in assay [15] and in [17] was “inactive” in each case. Besides, the compound was classed as inactive in [13], in assay [18] and in assay [19].
